Screening data deposited in PubChem by National Center for Advancing Translational Sciences (NCATS).
Most compounds without a hit are left out; they make up all but 7.9% or so of the library.
FMDV antiviral: antivirals against foot and mouth disease virus. FMDV antiviral cell-based qHTS. Potency, µM (titrated, usually from 57.9 µM), for the others: at the highest dose activity change, negative = inhibition, hits mostly inhibitors. 410,000 compounds, 1.2% hits. AID 1159524; calls by dose curve; tested in HEK293T cells; further: read-out not given here; potency means the concentration at half of the fitted maximal effect; nearly all actives have a fitted effect of over 45% in size
LASV entry inh: blocks Lassa virus binding to or entry into cells; 300,000 compounds, 1.2% hits; Potency, µM (highest dose often 37.9 µM), inactives show at the highest dose activity change, negative = inhibition, hits mostly inhibitors; Lassa virus pseudotype entry inhibition, cell reporter; calls by dose curve; tested in HEK293 cells; further: potency means the concentration at half of the fitted maximal effect; nearly all actives have a fitted effect of over 50% in size
HCV inhibitor: blocks hepatitis C virus | Huh7.5.1 HCVcc-Cre infection, luciferase reporter, 44 h | Potency, µM (highest dose often 41.8 µM), for inactives: top-dose activity change, negative = inhibition, usual class: inhibitors | 340,000 compounds, 3.4% hits | AID 651820; active means well fitted inhibition curve with a large enough effect; inconclusive means small, poorly fitted or top-dose-only effect, or another doubt; inactive means no such curve, though single readings can be large or run the other way; further: potency means the concentration at half of the fitted maximal effect
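Luciferase read-out (15 sec integration) after a 15 min room-temperature substrate step quantifies HCVcc-Cre infection. Cells, 1,000 per well, had compound added 4 h post-plating, then virus at ~0.5 moi, and were cultured 44 h.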
HCMV inh: blocks human cytomegalovirus replication; HFF cells, HCMV-luciferase reporter, 72 h; stronger effect = lower value; activity change, negative = inhibition, % at 57.5 µM; 410,000 compounds, 4.5% hits; AID 1259415; in the data active means activity change below about -60%; inconclusive means no clear call, values can overlap the other calls; inactive means above about -39%
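Cell-based, HFFs, 1000 cells/well, 16 h 37C; cpds in DMSO + HCMV-luc, MOI 1 PFU/cell; 72 h 37C; OneGlo luminescence after 5 min RT; norm. to buffer vs Salinomycin 10uM.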
Marburg entry inh: inhibitors of Marburg virus binding or cell entry. Marburg virus pseudotyped entry inhibition, cell reporter. Potency, µM (top dose mostly 37.8 µM), without a hit: at the highest dose activity change, negative = inhibition, actives largely listed as inhibitors. 300,000 compounds, 1.8% hits; calls by dose curve; tested in HEK293 cells; further: potency means the concentration at half of the fitted maximal effect
* hit, by the source's call; u = inconclusive; x = not tested or not shown; [ ] = another dose, or the depositor's remark. On the % scale 0 is the no-effect control and ±100 the full control effect.

SMILES	FMDV antiviral	LASV entry inh	HCV inhibitor	HCMV inh	Marburg entry inh
CCCCCN=c1ccn(Cc2ccccc2)c2ccccc12	40µM*	x	x	x	x
O=C(NCCCN1CCN(c2ccccc2F)CC1)c1cc2c(s1)-c1ccccc1OC2	1%	x	x	u	-25%[46.1 µM]
Cc1cccc(C2CC3(CC(C)(C)NC(=S)N3)Oc3cc(O)ccc32)c1 (stereo not given)	-12%	u	10µM*	14	u
Brc1ccc(Oc2ccc(Br)cc2Br)c(Br)c1	4%	x	-8%	49	-3%
CCn1cc(CN2CCOc3ccc(C(O)C4CCCCC4)cc3C2)c(C)n1 (stereo not given)	-20%	x	x	x	x
Cc1cc(NC(=O)CSc2nc(=O)n3cc(Cl)ccc3n2)no1	2%	-2%	7%	-98*	1%[46.1 µM]
COc1ccc(-n2c(SCC(=O)NCc3ccccc3)nc3c([nH]c4ccccc43)c2=O)cc1	u	-7%[46.1 µM]	x	2	x
N/C(Cc1nc(-c2ccc(Cl)cc2)cs1)=N\O	x	x	x	x	6%
CCc1nc(SCC(=O)N2CCN(c3ccccc3)CC2)c2oc3ccccc3c2n1	u	-20%	10µM*	-18	u
Nc1nc(COC(=O)C2CCN(C(=O)c3ccc(Cl)cc3)CC2)nc(Nc2ccccc2)n1	-5%	x	1%	1	x
Cc1cc(C)nc(SCC(=O)Nc2cccc(S(=O)(=O)N(C)C)c2)n1	u	-5%	-14%	36	-14%[46.1 µM]
O=C(CSc1nccn1C1CCCC1)Nc1ccccc1	27%	u	x	-24	x
O=C(Nc1c(C(=O)N2CCC(N3CCCCC3)CC2)oc2ccccc12)c1c(F)cccc1F	-6%	29%[46.1 µM]	u	-2	x
CCc1nc(SCc2nc3ccccc3[nH]2)c2oc3ccccc3c2n1	u	-8%	7.9µM*	u	u
COc1cc(/C=N/N2CCOCC2)ccc1OCc1ccccc1	0%	-4%	-19%	-105*	u
CCn1c(SCc2ccc(C(=O)Nc3cc(C)cc(C)c3)cc2)nnc1-c1ccncc1	18µM*	-23%	11µM*	-62*	u
COc1cc2ncnc(NCc3ccccc3)c2cc1OC	-23%	-2%	-12%	-19	u
Clc1ccc(CSc2cnnc3ccccc23)cc1Cl	16%	11%[46.1 µM]	8%	-32	u
Fc1ccc(-n2cc(-c3ccccc3)c3c(=S)nc[nH]c32)cc1	-27%	5µM*	u	u	u
Cc1csc(NC(=O)c2ccc(Cl)cc2[N+](=O)[O-])n1	-22%	-19%	1.6µM*	3	u
COc1ccc(-c2nc(CN3CCN(Cc4cccc(Cl)c4)CC3)c(C)o2)cc1	0%	x	-13%	33	x
COC(=O)C(c1ccccc1)(c1cn(C)c2ccccc12)C(Nc1ccccc1)c1ccc(Br)cc1 (stereo not given)	x	x	x	-19	x
Cc1ccc(CN2C(=O)C(=O)c3cc(Br)cc(C)c32)cc1	u	u	x	-103*	u
O=C(COC(=O)C1(c2ccc(F)cc2)CCCC1)N1CCN(C(=O)c2ccco2)CC1	u	-19%	u	-106*	-7%
COc1ccc(CCNC(=O)CCn2c(SCC#N)nc3ccccc3c2=O)cc1OC	8%	-30%	13µM*	-8	u
SMILES	FMDV antiviral	LASV entry inh	HCV inhibitor	HCMV inh	Marburg entry inh
COc1ccccc1C(=O)OCCc1ccccc1	0%	-29%[46.1 µM]	-7%	-100*	u
Cc1nc2c(-c3ccccc3)c(C)nn2c(C)c1CCC(=O)NCc1ccccc1	-10%	11%[46.1 µM]	x	5	3%[46.1 µM]
Cc1ccc(NC(=O)Cn2c(=O)c(C)nc3ccccc32)cc1	-7%	9%	2%	-28	u
Cc1cc(C(=O)CN2c3cccc4cccc(c34)S2(=O)=O)c(C)n1C	-7%	x	4%	-3	x
CCCc1nc(C(C)(C)O)c(C(=O)OCc2oc(=O)oc2C)n1Cc1ccc(-c2ccccc2-c2nn[nH]n2)cc1	-6%	x	x	x	x
COC(=O)c1c[nH]c2c1-c1cc(C(=O)OCc3ccccc3)n(S(=O)(=O)c3ccc(C)cc3)c1C(=O)C2=O	7.9µM*	u	u	112	-16%
O=C(Nc1nc(-c2ccccn2)cs1)c1cc(Cl)ccc1[N+](=O)[O-]	-24%	4.5µM*	10µM*	-99*	2.8µM*
Cc1cc(N/N=C/c2cccc(Br)c2)nc2ccccc12	39%	13%	0%	4	-15%
COc1ccc(NC(=O)N(C)C[C@@H]2OCc3cn(nn3)CCCC(=O)N([C@H](C)CO)C[C@H]2C)cc1	-14%	x	x	-28	x
O=C(NCCNC1CCC(c2ccccc2)CC1)c1cccs1 (stereo not given)	-13%	-10%	u	-99*	u
O=c1c(Br)ccc(Br)cc1Br	20µM*	u	u	-77*	4.5µM*
CCN(CC)CCC(=O)N1c2ccccc2Sc2ccc(Cl)cc21	-20%	x	u	u	x
Cc1ccc(C)c(Nc2nn3c(=O)c4ccc(C(=O)NCCC5=CCCCC5)cc4nc3s2)c1	u	u	x	-3	x
CCOC(=O)C1CCN(C(=O)C(C)N(c2ccc(Oc3ccccc3)cc2)S(C)(=O)=O)CC1 (stereo not given)	u	x	10µM*	5	x
C=C1N(S(=O)(=O)C(F)(F)F)CCC12CN(C)c1ccccc12 (stereo not given)	x	x	x	3	x
C=CCOn1c(C)c(C(C)=O)c2c3nonc3ccc21	-29%	-4%	u	-81*	8%
COc1nnc(-c2ccc(N3CCCCC3)c(NC(=O)c3ccc(C)cc3)c2)c2ccccc12	-22%	15%[46.1 µM]	x	5	2%[46.1 µM]
Cc1ccc(CS(=O)(=O)c2ncc(Cl)c(C(=O)Nc3nc4ccc(F)cc4s3)n2)cc1	u	u	x	-93*	-8%[46.1 µM]
C[C@H](CO)N1C[C@H](C)[C@@H](CN(C)C(=O)Nc2ccccc2)Oc2ccc(NS(=O)(=O)c3cn(C)cn3)cc2C1=O	-2%	x	7%	93	x
CCC1CCCCN1CC(=O)c1c(C)[nH]c2ccc(OC)cc12 (stereo not given)	6%	21%	-26%	10	-6%
O=C(c1ccccc1Nc1ccc(SC(F)F)cc1)N1CCCCCC1	-22%	u	u	-101*	-5%
Cc1ccc(C(=O)COc2ccccc2C(=O)Nc2ccccc2)cc1	u	u	16µM*	19	u
CCc1ccccc1NS(=O)(=O)c1ccc2[nH]cc(C(=O)N(CC)Cc3ccccc3)c(=O)c2c1	0%	-23%[46.1 µM]	x	12	x
CC(CNC(=O)CC[C@H]1O[C@@H](n2cnc3c(NC(=O)c4ccccc4)ncnc32)[C@H](O)[C@@H]1O)c1ccccc1 (stereo not given in full)	-2%	x	x	4	x
COC(=O)c1cccc(NC(=O)NC(=O)c2ccccc2Cl)c1	-12%	u	-9%	-22	u
CCCN1CCCC(c2ccc(Nc3nc(Nc4cc(F)ccc4C(N)=O)c4cc[nH]c4n3)c(OC)c2)C1 (stereo not given)	x	14µM*	x	x	x
COc1ccc(/C=N/N2CCOCC2)cc1OCc1ccccc1	-4%	4%	1%	u	-3%[46.1 µM]
O=C1OC(N2C(=O)CC[C@H]2C(=O)Nc2ccc(F)c(F)c2)c2ccccc21 (stereo not given in full)	-26%	x	16%	15	x
